These results are taken from PubChem BioAssay AID1076 (NMMLSC, 2008).

The source made the active and inactive calls.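 Rule for the calls: active = cell event count below 40, meaning activity score above 60 where score is 100 minus count; inactive = the rest.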

This test is described as follows: LNCaP cell loss by flow event count, confirmation, cytotoxicity control for prostate differentiation activator project, single point (AID 1076).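 Note: counts scatter-gated live cells after medium removal discards detached dead cells.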 Conditions: flow cytometry event count, 4 d, stronger effect = lower value. Background: Flow cytometry measures light scatter and fluorescence of single cells or particles in a stream.

Consider `CN1CCN(c2oc(COc3ccc(-c4ccccc4)cc3)nc2C#N)CC1`, for which the cell event count is 5 (inactive) (at 100 µM) and 174 (event count, at 10 µM).
Taken in the same sequence, the figures for `Cc1ccc(OCC(O)Cn2c(=N)n(CCN3CCCCC3)c3ccccc32)cc1` (stereo not drawn) were 13 (inactive) and 96.
With `CCSc1nnc(Cn2c(=O)sc3ccccc32)n1-c1ccccc1C`, the cell event count reads like this: (at 100 µM) 249 (inactive); (event count, at 10 µM) 171.
For `CCn1c(=O)cc(SCC(=O)NCCN2CCN(Cc3ccccc3)CC2)c2ccccc21`, the cell event count reads like this: (at 100 µM) 228 (inactive); (event count, at 10 µM) 356.
For `CCOC(=O)N1CCC(NC(=O)c2cc3c(-c4cccc(OC)c4)nn(C)c3s2)CC1`, the cell event count runs as follows: (at 100 µM) 142 (inactive); (event count, at 10 µM) 300.
Taken in the same sequence, the figures for `O=C(CN1CCN(Cc2ccc3c(c2)OCO3)CC1)N1CCc2[nH]c3ccc(F)cc3c2C1` were 24 (inactive) and 234.
Taken in the same sequence, the figures for `CCc1cc(C)cc(OCCNC(=O)c2ncn[nH]2)c1` were 171 (inactive) and 54.
Consider `O=C(NCC(c1cccnc1)N1CCOCC1)c1cccc(Cl)c1` (stereo not drawn), for which the cell event count is 175 (inactive) (at 100 µM) and 94.5 (event count, at 10 µM).
On the same counts, the results for `COC(=O)c1cc(-c2ccccc2)sc1NC(=O)c1cc(C)on1` are 10 (active) and 42.5.
As for `Cc1ccccc1OCc1nc(-c2ccc(NC(=O)c3ccc4c(c3)OCO4)cc2)no1`, the cell event count (at 100 µM) is 31 (inactive) and the cell event count (event count, at 10 µM) stood at 154.
Taken in the same sequence, the figures for `CCN(CC)CCCNC(=O)c1cc(-c2ccc(Cl)c(Cl)c2)on1` were 22 (inactive) and 165.
Taken in the same sequence, the figures for `COC(=O)CN1CCN(C(=O)c2ccc(F)cc2)c2ccccc2C1` were 112 (inactive) and 157.
Turning to `Cn1c(=O)n(C)c2cc(CN3C(=O)OC(C)(C)C3(C)O)ccc21` (stereo not drawn), the cell event count (at 100 µM) is 211 (inactive) and the cell event count (event count, at 10 µM) is 145.
Regarding `Cn1c(=O)cc(OCC(=O)NCCCN2CCN(c3ccccc3F)CC2)c2ccccc21`, the cell event count (at 100 µM) is 227 (inactive) and the cell event count (event count, at 10 µM) turned out to be 401.
Taken in the same sequence, the figures for `CCN1CCCC1CNC(=O)C1CCN(Cc2nc(-c3cccc(Br)c3)oc2C)CC1` (stereo not drawn) were 16 (inactive) and 78.
Taken in the same sequence, the figures for `Cc1cc(=O)n2nc(N3CCCC(C(=O)NCCCN4CCc5ccccc5C4)C3)sc2n1` (stereo not drawn) were 259 (inactive) and 146.
On the same counts, the results for `Cc1ccc(C)c(N2CCN(CCCNC(=O)Cn3cc4c(n3)CCC(C)C4)CC2)c1` (stereo not drawn) are 5 (inactive) and 276.
As for `CN1CCN(CC(=O)Nc2ccc(Cl)cc2Cl)CC1`, the cell event count reads like this: (at 100 µM) 117 (inactive); (event count, at 10 µM) 198.
Consider `CCn1c(SCC(=O)Nc2ccccc2F)nc2c(c1=O)SC(C)C2` (stereo not drawn), for which the cell event count by setting is: (at 100 µM) 75 (inactive); (event count, at 10 µM) 70.5.
For `COc1ccc(N2CCN(CCCNC(=O)CN3CCN(Cc4ccccc4C)C3=O)CC2)cc1`, the cell event count (at 100 µM) is 19 (inactive) and the cell event count (event count, at 10 µM) amounted to 87.5.
With `c1ccc(OCCCn2nnc(-c3cccnc3)n2)cc1`, the cell event count (at 100 µM) was 123 (inactive) and the cell event count (event count, at 10 µM) amounted to 126.
With `CCOC(=O)C1=C(C)N=c2s/c(=C\c3ccncc3)c(=O)n2C1c1ccc2c(c1)OCO2` (stereo not drawn), the cell event count is, setting by setting: (at 100 µM) 17 (inactive); (event count, at 10 µM) 272.
Consider `Cc1oc(-c2cccc(Cl)c2)nc1CN1CCC(C(=O)NCCCN2CCCC2=O)CC1`, for which the cell event count (at 100 µM) was 166 (inactive) and the cell event count (event count, at 10 µM) stood at 190.
Taken in the same sequence, the figures for `COCCn1c(=O)[nH]c2cc(C(=O)NCCCN3CCN(c4ccc(F)cc4)CC3)ccc2c1=O` were 140 (inactive) and 194.
On the same counts, the results for `CCOC(=O)CSc1nnc(CNC(=O)c2ccccc2OC)n1-c1ccc(OC)cc1` are 256 (inactive) and 156.
Turning to `O=C(NCC1CCCO1)C1CC(c2ccc(Cl)c(Cl)c2)=NO1` (stereo not drawn), the cell event count is, setting by setting: (at 100 µM) 85 (inactive); (event count, at 10 µM) 79.
On the same counts, the results for `Nc1ccc(-c2nc3c(Cl)c(N)ccc3[nH]2)cc1` are 183 (inactive) and 206.
Turning to `CCOC(=O)C1CCCN(C(=O)Cn2cccc2C(=O)c2ccccc2)C1` (stereo not drawn), the cell event count runs as follows: (at 100 µM) 201 (inactive); (event count, at 10 µM) 166.
For `O=C(NCCCN1CCN(c2ccccc2F)CC1)C1CCC(=O)N1C1CCCCC1` (stereo not drawn), the cell event count reads like this: (at 100 µM) 388 (inactive); (event count, at 10 µM) 282.
On the same counts, the results for `Cc1nn(Cc2ccc(F)cc2)c(C)c1NC(=O)c1cc(-c2ccc3c(c2)OCO3)on1` are 105 (inactive) and 276.
Turning to `Cc1ccccc1-c1nc(CN2CCC(C(=O)NCCC3=CCCCC3)CC2)c(C)o1`, the cell event count is 11 (inactive) (at 100 µM) and 93.5 (event count, at 10 µM).
Taken in the same sequence, the figures for `COc1ccc(CCNC(=O)C2CCCN(Cc3nc(-c4ccccc4C)oc3C)C2)cc1OC` (stereo not drawn) were 12 (inactive) and 190.
On the same counts, the results for `COc1ccc(C(CC(=O)O)NC(=O)Cc2ccccc2)cc1` (stereo not drawn) are 186 (inactive) and 66.5.
`Nc1ccc(-n2ccnc2)cc1`: the cell event count was 173 (inactive) (at 100 µM) and 126 (event count, at 10 µM).
On the same counts, the results for `N#CC1=C(N)OC2=C(C(=O)CCC2)C1c1ccc(OC(=O)N2CCOCC2)cc1` (stereo not drawn) are 293 (inactive) and 223.
Taken in the same sequence, the figures for `Cc1ccc(-c2noc(CCC(=O)NCCCN3CCN(c4cccc(Cl)c4)CC3)n2)cc1` were 22 (inactive) and 123.
As for `Cc1ccc(NC(=O)CCNS(=O)(=O)c2ccc3c(c2)oc(=O)n3C)c(C)c1`, the cell event count (at 100 µM) is 350 (inactive) and the cell event count (event count, at 10 µM) is 129.
Taken in the same sequence, the figures for `CCN1CCCC1CNC(=O)c1cc2c(-c3cccc(OC)c3)nn(C)c2s1` (stereo not drawn) were 25 (inactive) and 81.5.
In the case of `CCN1CCN(c2cc(C)c3cc(NC(=O)c4ccc(Br)o4)ccc3n2)CC1`, the cell event count (at 100 µM) was 36 (inactive) and the cell event count (event count, at 10 µM) amounted to 233.
